Test results as given in PMC7862700, “An all-to-all approach to the identification of sequence-specific readers for epigenetic DNA modifications on cytosine”.

Experiments:
Experiment in all cases: DAPPL (digital affinity profiling via proximity ligation, sequencing); 10 mM Tris-HCl pH 7.5, 50 mM NaCl, 1 mM DTT, 4% glycerol, room temperature, 30 min; GST-TFs on glutathione beads, 16-mer random dsDNA library, 0.1% formaldehyde crosslink after washing; high values mean tight binding
FLI1 = target: T1, FLI1 (Homo sapiens, UniProt Q01543 1-452); conditions: protein: recombinant; tags: N-terminal GST; dsDNA, one strand shown
T1 sequence: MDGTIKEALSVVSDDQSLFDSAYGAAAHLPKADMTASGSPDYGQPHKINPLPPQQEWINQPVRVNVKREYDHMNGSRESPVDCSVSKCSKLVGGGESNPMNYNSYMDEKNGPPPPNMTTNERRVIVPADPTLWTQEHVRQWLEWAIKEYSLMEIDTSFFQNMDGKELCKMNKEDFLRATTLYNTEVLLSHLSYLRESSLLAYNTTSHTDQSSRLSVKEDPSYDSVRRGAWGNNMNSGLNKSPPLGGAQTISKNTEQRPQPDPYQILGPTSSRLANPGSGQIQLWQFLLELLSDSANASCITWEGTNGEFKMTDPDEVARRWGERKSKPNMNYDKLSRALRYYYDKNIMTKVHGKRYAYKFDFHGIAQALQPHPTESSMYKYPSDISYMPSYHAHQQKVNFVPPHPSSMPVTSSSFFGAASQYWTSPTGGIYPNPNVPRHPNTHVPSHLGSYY
Procedure, shortened: (§1)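 Human transcription factors carrying a GST fusion were produced in yeast, bound to glutathione beads, tagged with DNA barcodes and pooled together with a tag-only sample. Each pool was held with 200 nmole of a random double-stranded 16-mer DNA library in Tris/NaCl/DTT/glycerol buffer for 30 min at room temperature, then washed, crosslinked in 0.1% formaldehyde, proximity-ligated with BsaI/T4 ligase (1 h, 37 °C), PCR-amplified and sequenced on an Illumina NextSeq500. Binding signal is the read frequency of each hexamer for a given factor divided by its frequency in the tag-only sample.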

ELK1 = target: T2, ELK1 (Homo sapiens, UniProt P19419 1-428); conditions: protein: recombinant; tags: N-terminal GST; dsDNA, one strand shown
T2 sequence: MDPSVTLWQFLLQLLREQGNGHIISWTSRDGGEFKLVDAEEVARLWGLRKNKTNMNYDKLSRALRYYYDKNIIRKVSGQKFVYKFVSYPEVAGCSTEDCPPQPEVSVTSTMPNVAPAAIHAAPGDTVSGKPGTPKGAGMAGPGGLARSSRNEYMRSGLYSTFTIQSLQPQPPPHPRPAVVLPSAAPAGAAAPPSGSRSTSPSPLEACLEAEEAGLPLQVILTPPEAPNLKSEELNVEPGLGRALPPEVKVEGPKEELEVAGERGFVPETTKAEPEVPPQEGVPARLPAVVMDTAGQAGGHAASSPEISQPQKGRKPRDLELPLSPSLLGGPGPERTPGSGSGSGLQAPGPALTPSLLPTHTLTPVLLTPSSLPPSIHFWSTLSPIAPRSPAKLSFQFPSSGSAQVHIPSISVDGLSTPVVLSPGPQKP
Procedure, shortened: as §1

GABPA = target: T3, GABPA (Homo sapiens, UniProt Q06546 1-454); conditions: protein: recombinant; tags: N-terminal GST; dsDNA, one strand shown
T3 sequence: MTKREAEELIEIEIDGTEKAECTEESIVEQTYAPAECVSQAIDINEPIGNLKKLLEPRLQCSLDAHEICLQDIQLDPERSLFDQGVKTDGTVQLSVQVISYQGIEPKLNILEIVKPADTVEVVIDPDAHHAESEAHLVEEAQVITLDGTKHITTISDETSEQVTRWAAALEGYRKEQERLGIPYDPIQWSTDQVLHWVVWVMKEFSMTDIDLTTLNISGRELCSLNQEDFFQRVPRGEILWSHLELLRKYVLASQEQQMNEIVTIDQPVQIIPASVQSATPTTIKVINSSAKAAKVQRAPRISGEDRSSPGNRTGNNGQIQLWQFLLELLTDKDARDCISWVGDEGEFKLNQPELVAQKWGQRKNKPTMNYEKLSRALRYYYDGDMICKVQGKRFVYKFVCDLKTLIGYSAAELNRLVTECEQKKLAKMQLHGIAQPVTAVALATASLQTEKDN
Procedure, shortened: as §1

ERG = target: T4, ERG (Homo sapiens, UniProt P11308 1-479); conditions: protein: recombinant; tags: N-terminal GST; dsDNA, one strand shown
T4 sequence: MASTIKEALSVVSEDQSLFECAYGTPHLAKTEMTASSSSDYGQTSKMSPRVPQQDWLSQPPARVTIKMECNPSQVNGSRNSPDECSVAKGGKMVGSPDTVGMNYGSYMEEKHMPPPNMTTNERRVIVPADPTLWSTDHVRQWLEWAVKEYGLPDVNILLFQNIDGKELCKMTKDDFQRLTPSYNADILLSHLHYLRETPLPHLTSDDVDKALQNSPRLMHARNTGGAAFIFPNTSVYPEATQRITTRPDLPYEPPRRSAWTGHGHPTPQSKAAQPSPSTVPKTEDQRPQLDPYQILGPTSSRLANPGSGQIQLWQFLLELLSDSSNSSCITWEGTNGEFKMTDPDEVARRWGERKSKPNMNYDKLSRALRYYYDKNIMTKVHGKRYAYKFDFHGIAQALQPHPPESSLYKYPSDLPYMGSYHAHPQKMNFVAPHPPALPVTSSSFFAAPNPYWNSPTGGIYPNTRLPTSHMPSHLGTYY
Procedure, shortened: as §1

ELF1 = ELF1 (Homo sapiens, UniProt P32519 1-619); conditions: protein: recombinant; tags: N-terminal GST; dsDNA, one strand shown
Procedure, shortened: as §1

EHF = target: T5, EHF (Homo sapiens, UniProt Q9NZC4 1-300); conditions: protein: recombinant; tags: N-terminal GST; dsDNA, one strand shown
T5 sequence: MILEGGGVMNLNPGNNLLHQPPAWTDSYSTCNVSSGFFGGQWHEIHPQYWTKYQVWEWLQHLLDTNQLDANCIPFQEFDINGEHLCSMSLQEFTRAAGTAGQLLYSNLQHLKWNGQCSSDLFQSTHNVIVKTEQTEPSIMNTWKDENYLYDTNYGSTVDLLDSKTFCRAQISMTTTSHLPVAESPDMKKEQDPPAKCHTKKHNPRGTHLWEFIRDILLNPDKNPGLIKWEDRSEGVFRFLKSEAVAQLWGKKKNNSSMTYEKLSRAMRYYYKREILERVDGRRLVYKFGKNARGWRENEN
Procedure, shortened: as §1

SPI1 = SPI1 (Homo sapiens, UniProt P17947 1-270); conditions: protein: recombinant; tags: N-terminal GST; dsDNA, one strand shown
Procedure, shortened: as §1

SPIB = SPIB (Homo sapiens, UniProt Q01892 1-262); conditions: protein: recombinant; tags: N-terminal GST; dsDNA, one strand shown
Procedure, shortened: as §1

ELK3 = target: T6, ELK3 (Homo sapiens, UniProt P41970 1-407); conditions: protein: recombinant; tags: N-terminal GST; dsDNA, one strand shown
T6 sequence: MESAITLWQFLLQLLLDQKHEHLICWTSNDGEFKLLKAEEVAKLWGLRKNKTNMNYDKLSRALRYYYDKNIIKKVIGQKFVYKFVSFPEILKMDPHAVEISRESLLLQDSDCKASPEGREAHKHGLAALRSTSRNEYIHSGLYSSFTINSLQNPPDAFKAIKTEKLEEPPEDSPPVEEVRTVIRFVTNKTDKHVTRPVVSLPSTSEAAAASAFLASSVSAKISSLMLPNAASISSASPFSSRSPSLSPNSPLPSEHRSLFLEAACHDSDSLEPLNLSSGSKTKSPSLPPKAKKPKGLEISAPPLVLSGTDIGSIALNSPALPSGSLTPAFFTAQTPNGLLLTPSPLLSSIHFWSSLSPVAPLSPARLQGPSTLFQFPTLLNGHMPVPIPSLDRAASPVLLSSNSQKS
Procedure, shortened: as §1

FEV = target: T7, FEV (Homo sapiens, UniProt Q99581 1-238); conditions: protein: recombinant; tags: N-terminal GST; dsDNA, one strand shown
T7 sequence: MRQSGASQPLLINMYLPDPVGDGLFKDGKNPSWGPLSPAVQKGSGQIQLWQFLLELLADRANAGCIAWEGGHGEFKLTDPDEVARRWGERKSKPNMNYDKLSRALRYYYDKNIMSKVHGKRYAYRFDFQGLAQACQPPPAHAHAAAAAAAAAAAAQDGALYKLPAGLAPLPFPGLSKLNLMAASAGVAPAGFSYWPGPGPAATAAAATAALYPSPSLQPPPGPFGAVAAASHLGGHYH
Procedure, shortened: as §1

ETV5 = ETV5 (Homo sapiens, UniProt P41161 1-510); conditions: protein: recombinant; tags: N-terminal GST; dsDNA, one strand shown
Procedure, shortened: as §1

HSF1 = HSF1 (Homo sapiens, UniProt Q00613 1-529); conditions: protein: recombinant; tags: N-terminal GST; chain copies: 3; dsDNA, one strand shown
Procedure, shortened: as §1

SPIC = target: T8, SPIC (Homo sapiens, UniProt Q8N5J4 1-248); conditions: protein: recombinant; tags: N-terminal GST; dsDNA, one strand shown
T8 sequence: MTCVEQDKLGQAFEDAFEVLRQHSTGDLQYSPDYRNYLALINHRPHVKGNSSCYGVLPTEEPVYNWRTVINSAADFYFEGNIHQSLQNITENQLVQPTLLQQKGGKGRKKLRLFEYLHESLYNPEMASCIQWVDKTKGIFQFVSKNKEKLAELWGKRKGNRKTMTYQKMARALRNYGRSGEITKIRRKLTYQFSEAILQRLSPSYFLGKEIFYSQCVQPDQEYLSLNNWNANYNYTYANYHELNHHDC
Procedure, shortened: as §1

ELF4 = ELF4 (Homo sapiens, UniProt Q99607 1-663); conditions: protein: recombinant; tags: N-terminal GST; dsDNA, one strand shown
Procedure, shortened: as §1

ELK4 = target: T9, ELK4 (Homo sapiens, UniProt P28324-2 1-405); conditions: protein: recombinant; tags: N-terminal GST; dsDNA, one strand shown
T9 sequence: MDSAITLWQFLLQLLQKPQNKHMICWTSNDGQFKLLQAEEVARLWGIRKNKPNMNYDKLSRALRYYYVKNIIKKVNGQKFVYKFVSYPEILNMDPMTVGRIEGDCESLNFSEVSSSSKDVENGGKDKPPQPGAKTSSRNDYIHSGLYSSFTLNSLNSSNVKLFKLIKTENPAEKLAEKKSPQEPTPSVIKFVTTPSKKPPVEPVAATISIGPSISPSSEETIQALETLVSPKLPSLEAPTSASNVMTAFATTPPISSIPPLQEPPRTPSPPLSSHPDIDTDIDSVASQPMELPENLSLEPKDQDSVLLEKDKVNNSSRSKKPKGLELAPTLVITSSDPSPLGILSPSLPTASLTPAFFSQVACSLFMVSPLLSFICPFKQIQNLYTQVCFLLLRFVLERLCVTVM
Procedure, shortened: as §1

ETV2 = target: T10, ETV2 (Homo sapiens, UniProt O00321 1-342); conditions: protein: recombinant; tags: N-terminal GST; dsDNA, one strand shown
T10 sequence: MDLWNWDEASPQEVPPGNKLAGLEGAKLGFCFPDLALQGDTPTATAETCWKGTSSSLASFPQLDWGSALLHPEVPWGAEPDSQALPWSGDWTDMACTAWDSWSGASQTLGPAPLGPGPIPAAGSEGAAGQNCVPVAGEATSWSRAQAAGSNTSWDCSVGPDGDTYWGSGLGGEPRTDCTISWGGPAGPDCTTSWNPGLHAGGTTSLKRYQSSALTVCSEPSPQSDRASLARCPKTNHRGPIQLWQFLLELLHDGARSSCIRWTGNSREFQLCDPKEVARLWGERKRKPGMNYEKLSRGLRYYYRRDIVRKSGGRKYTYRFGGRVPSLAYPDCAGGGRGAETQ
Procedure, shortened: as §1

CRX = CRX (Homo sapiens, UniProt O43186 1-299); conditions: protein: recombinant; tags: N-terminal GST; dsDNA, one strand shown
Procedure, shortened: as §1

ETV1 = ETV1 (Homo sapiens, UniProt P50549 1-477); conditions: protein: recombinant; tags: N-terminal GST; dsDNA, one strand shown
Procedure, shortened: as §1

Sequence of ETV1 (P50549 whole entry): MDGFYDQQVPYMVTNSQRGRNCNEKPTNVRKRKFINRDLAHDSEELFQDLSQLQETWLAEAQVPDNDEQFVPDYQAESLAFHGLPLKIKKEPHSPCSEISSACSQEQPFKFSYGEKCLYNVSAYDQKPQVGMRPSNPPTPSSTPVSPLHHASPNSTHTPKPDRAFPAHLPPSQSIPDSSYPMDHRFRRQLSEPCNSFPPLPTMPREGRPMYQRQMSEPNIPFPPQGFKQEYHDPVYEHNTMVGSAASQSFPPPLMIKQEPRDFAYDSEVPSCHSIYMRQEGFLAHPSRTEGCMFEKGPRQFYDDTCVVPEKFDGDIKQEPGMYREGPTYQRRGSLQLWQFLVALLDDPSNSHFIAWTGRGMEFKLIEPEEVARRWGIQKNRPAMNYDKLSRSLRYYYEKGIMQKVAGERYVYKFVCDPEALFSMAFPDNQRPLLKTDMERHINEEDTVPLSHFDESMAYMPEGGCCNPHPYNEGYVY
Sequence of SPIB (Q01892 whole entry): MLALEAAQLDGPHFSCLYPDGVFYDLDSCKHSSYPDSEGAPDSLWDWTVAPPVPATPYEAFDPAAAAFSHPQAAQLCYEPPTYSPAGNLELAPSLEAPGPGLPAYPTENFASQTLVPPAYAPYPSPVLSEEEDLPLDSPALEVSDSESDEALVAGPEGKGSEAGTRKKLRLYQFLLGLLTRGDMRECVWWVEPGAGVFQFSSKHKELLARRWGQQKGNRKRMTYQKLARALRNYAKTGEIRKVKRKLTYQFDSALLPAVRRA
Sequence of ETV5 (P41161 whole entry): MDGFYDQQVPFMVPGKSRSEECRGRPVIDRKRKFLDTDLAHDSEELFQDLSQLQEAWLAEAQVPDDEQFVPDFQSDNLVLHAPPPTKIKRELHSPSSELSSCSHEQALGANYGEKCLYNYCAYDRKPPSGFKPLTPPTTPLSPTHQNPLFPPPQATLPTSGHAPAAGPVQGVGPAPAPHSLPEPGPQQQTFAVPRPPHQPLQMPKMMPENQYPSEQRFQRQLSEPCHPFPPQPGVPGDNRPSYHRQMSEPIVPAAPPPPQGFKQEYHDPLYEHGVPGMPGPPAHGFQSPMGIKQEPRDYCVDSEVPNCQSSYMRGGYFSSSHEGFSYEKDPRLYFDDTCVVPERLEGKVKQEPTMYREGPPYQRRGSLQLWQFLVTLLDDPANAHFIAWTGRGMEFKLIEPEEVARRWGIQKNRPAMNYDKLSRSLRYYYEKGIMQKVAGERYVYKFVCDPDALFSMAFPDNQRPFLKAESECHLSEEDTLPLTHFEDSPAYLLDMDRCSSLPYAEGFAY
Sequence of ELF1 (P32519 whole entry): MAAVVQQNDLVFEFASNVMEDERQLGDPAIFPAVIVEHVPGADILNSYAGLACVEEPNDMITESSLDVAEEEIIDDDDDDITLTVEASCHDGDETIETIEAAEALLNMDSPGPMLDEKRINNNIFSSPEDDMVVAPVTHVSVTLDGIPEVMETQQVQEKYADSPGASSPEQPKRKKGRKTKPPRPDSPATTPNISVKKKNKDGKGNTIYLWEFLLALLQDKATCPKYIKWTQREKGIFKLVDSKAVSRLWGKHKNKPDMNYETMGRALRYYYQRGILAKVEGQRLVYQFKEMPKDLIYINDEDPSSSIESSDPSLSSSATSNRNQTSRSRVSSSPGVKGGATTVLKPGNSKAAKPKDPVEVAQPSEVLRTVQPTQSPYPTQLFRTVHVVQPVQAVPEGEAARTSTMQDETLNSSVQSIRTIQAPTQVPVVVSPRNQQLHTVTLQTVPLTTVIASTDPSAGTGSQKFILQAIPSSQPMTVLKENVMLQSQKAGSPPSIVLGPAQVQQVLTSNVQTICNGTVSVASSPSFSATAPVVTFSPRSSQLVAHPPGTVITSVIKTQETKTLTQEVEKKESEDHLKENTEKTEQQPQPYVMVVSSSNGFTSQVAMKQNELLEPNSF
Sequence of HSF1 (Q00613 whole entry): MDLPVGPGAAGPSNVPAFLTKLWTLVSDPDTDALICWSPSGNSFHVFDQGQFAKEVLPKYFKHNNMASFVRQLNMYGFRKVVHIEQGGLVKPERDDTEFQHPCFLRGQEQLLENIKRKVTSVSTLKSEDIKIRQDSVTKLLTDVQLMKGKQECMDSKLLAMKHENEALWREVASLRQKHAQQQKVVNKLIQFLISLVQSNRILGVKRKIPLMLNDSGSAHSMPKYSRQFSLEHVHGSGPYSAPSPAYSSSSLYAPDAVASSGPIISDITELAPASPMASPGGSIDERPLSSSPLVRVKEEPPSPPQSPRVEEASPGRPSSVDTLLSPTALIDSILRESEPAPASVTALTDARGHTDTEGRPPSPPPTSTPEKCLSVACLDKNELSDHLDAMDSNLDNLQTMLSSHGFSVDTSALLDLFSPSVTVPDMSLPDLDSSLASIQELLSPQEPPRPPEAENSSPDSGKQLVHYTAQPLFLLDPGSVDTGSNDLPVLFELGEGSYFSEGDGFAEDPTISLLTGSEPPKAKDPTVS
Sequence of ELF4 (Q99607 whole entry): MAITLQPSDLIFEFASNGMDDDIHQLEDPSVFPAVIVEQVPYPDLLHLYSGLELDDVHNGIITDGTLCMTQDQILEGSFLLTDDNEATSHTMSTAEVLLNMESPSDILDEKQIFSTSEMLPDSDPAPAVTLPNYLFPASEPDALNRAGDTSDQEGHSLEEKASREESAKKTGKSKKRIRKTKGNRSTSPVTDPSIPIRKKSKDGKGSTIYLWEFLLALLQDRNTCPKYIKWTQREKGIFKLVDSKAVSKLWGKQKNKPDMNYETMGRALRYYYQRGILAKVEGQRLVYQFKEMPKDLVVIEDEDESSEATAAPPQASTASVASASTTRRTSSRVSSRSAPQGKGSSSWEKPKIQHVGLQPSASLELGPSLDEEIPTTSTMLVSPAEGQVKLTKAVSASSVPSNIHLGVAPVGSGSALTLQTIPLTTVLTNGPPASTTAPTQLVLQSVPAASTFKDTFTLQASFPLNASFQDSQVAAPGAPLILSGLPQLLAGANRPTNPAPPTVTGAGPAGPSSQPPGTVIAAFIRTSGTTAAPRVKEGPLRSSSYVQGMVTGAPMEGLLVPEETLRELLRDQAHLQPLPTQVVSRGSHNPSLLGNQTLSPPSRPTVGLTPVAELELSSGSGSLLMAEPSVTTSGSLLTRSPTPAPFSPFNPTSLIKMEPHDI
Sequence of CRX (O43186 whole entry): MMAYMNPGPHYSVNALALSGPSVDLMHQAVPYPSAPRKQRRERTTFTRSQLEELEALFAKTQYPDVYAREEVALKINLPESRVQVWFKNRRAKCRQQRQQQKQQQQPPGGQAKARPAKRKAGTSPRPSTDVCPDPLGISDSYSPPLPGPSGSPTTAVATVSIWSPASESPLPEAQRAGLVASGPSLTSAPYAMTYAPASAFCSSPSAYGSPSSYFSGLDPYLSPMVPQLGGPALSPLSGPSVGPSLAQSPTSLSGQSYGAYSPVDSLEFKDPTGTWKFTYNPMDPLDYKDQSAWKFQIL

TTAGAA
binding signal (FLI1): 1 fold enrichment (6-mer frequency, TF over GST control) | binding signal (ELK1): 1.02 fold enrichment (6-mer frequency, TF over GST control) | binding signal (GABPA): 1.01 fold enrichment (6-mer frequency, TF over GST control) | binding signal (ERG): 1.05 fold enrichment (6-mer frequency, TF over GST control) | binding signal (ELF1): 1.14 fold enrichment (6-mer frequency, TF over GST control) | binding signal (EHF): 1.14 fold enrichment (6-mer frequency, TF over GST control) | binding signal (SPI1): 1.13 fold enrichment (6-mer frequency, TF over GST control) | binding signal (SPIB): 1.03 fold enrichment (6-mer frequency, TF over GST control) | binding signal (ELK3): 1.06 fold enrichment (6-mer frequency, TF over GST control) | binding signal (FEV): 1.02 fold enrichment (6-mer frequency, TF over GST control) | binding signal (ETV5): 1.01 fold enrichment (6-mer frequency, TF over GST control) | binding signal (HSF1): 1.93 fold enrichment (6-mer frequency, TF over GST control) | binding signal (SPIC): 1.25 fold enrichment (6-mer frequency, TF over GST control) | binding signal (ELF4): 1.04 fold enrichment (6-mer frequency, TF over GST control) | binding signal (ELK4): 1.1 fold enrichment (6-mer frequency, TF over GST control) | binding signal (ETV2): 1.13 fold enrichment (6-mer frequency, TF over GST control) | binding signal (CRX): 2.08 fold enrichment (6-mer frequency, TF over GST control) | binding signal (ETV1): 1.11 fold enrichment (6-mer frequency, TF over GST control)
